APE1 inh: qHTS Assay for Inhibitors of the Human Apurinic/apyrimidinic Endonuclease 1 (APE1). Potency, µM (top dose mostly 65.8 µM), hits mostly inhibitors. 350,000 compounds, 0.35% hits. DNA repair nuclease/redox regulator APEX1 (Homo sapiens), P27695. recombinant APE1, TAMRA/BHQ-2 abasic DNA cleavage fluorescence; also: nearly all actives have a fitted effect of over 55% in size
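Incision of a quenched TAMRA/BHQ-2 THF abasic-site duplex (50 nM) by 0.75 nM APE1, after 15 min compound preincubation, measured as fluorescence increase over three 60 s reads. Values normalized to buffer, DMSO and NSC13755 control wells.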
Pol iota inh: qHTS for Inhibitors of Polymerase Iota; DNA polymerase iota (Homo sapiens), Q9UNA4; Pol iota fluorescent replication assay, 10 min; Potency, µM (top dose mostly 115 µM), actives largely listed as inhibitors; 390,000 compounds, 1% hits; AID 588590, 2011
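Pol iota at 10 nM preincubated 15 min with compounds at room temperature; reaction started with fluorescent substrate, 50 nM final. Fluorescence read kinetically at 0 and 10 min; buffer-only wells as negative control.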
POLB inh: qHTS Assay for Inhibitors of DNA Polymerase Beta. Pol beta primer extension/strand displacement, fluorescence kinetic. 340,000 compounds, 1.3% hits. AID 485314, 2010. Potency, µM (doses to about 114 µM), hits mostly inhibitors. P06746
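Kinetic readout of DNA synthesis with strand displacement by Pol beta. Compound and 10 nM enzyme sit 15 min at room temperature; 50 nM substrate starts the reaction, read immediately and at 10 min.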
Pol eta inh: qHTS for Inhibitors of Polymerase Eta; Potency, µM (doses to about 114 µM), usual class: inhibitors; recombinant Pol eta, fluorescent DNA replication assay; AID 588591, 2011; 390,000 compounds, 1.2% hits
Target sequence (Q9Y253 whole entry, looked up): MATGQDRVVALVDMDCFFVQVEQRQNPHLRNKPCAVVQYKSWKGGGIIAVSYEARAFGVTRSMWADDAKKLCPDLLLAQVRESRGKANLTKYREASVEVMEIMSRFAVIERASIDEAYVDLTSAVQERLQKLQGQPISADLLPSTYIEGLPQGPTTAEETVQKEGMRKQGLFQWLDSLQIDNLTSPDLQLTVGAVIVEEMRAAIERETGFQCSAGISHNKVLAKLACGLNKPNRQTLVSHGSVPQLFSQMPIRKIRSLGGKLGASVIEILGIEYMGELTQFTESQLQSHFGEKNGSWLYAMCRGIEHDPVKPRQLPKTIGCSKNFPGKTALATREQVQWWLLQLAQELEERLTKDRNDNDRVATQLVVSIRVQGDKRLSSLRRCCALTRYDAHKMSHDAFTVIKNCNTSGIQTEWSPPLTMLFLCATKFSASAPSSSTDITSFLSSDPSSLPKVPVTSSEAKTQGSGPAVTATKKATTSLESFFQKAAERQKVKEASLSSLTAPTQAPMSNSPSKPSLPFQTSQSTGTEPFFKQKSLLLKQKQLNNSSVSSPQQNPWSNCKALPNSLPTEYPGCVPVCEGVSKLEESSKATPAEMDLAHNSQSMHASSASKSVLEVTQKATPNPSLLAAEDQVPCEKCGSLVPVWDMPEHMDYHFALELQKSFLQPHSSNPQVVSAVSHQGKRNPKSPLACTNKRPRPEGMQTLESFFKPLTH
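Pol eta (10 nM) was preincubated with compounds for 15 min at room temperature, after which fluorescent replication substrate (50 nM final) was added to start the reaction. Fluorescence was read kinetically at 0 and 10 min.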
GLS inhibitor: qHTS for Inhibitors of Glutaminase (GLS); 410,000 compounds, 0.21% hits; GLS enzymatic activity, qHTS titration; Glutaminase kidney isoform, mitochondrial (Homo sapiens), O94925; Potency, µM (series often up to 45.5 µM), most hits filed as inhibitors
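hKGA in 45 mM KH2PO4 pH 8.2, 0.02% Tween-20 with pin-transferred compounds; 1 mM L-glutamine (stock) plus glutamate oxidase/HRP/Amplex Red coupling added. Fluorescence read initially and after 30 min at RT.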
POLK inh: qHTS for Inhibitors of Polymerase Kappa. DNA polymerase kappa (Homo sapiens), Q9UBT6. Potency, µM (series often up to 107 µM), hits mostly inhibitors. purified Pol kappa, fluorescent DNA synthesis assay, 10 min. AID 588579, 2011. 400,000 compounds, 0.53% hits
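Here, compound and 10 nM enzyme are combined for 15 min at room temperature; adding 50 nM substrate (final) starts DNA synthesis, tracked by fluorescence at 0 and 10 min against buffer-only wells.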
Of the large screens only hits and unclear results are named; the others gave an inactive call. An excerpt weighted towards active compounds, which were near 2.4% of everything screened. Calls follow the shape of the dose curve; as a rule, active = well fitted curve in the direction sought with a large enough effect; inconclusive = small, poorly fitted or top-dose-only effect, or another doubt; inactive = no such curve, though single readings can be large; an effect the other way counts as inactive or inconclusive.

CCC(C)NC(=O)Cn1c(=O)n(-c2ccc(C)c(C)c2)c(=O)c2c(C)c(C(=O)N(CC)CC)sc21 (stereo unspecified)	none (no result: APE1 inh)
CCOC(=O)CCCNc1ccc([N+](=O)[O-])cc1[N+](=O)[O-]	none
Cc1cccn2c(N)c(-c3ccccc3)nc12	none
O=C(O)CCc1ccc(-c2cccs2)o1	APE1 inh inconclusive, Pol iota inh 40µM, Pol eta inh 45µM, POLK inh inconclusive
Cc1ccc(S(=O)(=O)CCC(=O)Nc2cc(C)on2)cc1	none (no result: APE1 inh, Pol iota inh, POLB inh, POLK inh)
CCC(CO)Oc1cc(NC(=O)c2ccc(N)cc2)c2ncn(C(C)C)c2c1 (stereo unspecified)	Pol iota inh inconclusive, Pol eta inh 89.1µM, GLS inhibitor inconclusive (no result: POLB inh)
O=C(O)c1ccc(NC2=C(n3nnc4ccccc43)C(=O)c3ccccc3C2=O)cc1	Pol iota inh 40µM
CCN(CC)C(=O)CSc1nc2ccc(NC(=O)CSc3nnc(N)s3)cc2s1	APE1 inh inconclusive, Pol iota inh 12.6µM, POLB inh 31.6µM, Pol eta inh 11.2µM, POLK inh inconclusive
NC(=O)c1sc2nc3c(c(-c4ccco4)c2c1N)CCC3	none
Oc1ccc(Br)cc1C1C=C(c2ccc3c(c2)OCO3)NC(c2ccc(F)c(Br)c2)N1 (stereo unspecified)	Pol iota inh 12.6µM (no result: APE1 inh, POLB inh, Pol eta inh, GLS inhibitor)
CSC1=NC(=O)/C(=C\c2cccc3ccccc23)S1	POLB inh 50µM
N#C/C(=C\c1c(Oc2ccc(Br)cc2)nc2ccccn2c1=O)c1nc2ccccc2s1	Pol iota inh 13µM, POLK inh 79µM (no result: APE1 inh)
O=C(O)c1ccc(Cl)c(S(=O)(=O)N2CCCC2)c1	APE1 inh 28.2µM, POLB inh inconclusive
N#Cc1cccc2c1-c1ccccc1/C2=N/NC(N)=S	Pol iota inh 20µM, Pol eta inh inconclusive, GLS inhibitor inconclusive
CCOC(=O)c1sc2nc(-c3ccco3)c3c(c2c1N)CC(C)(C)OC3	POLB inh 40µM, Pol eta inh inconclusive
CCOc1ccc(NC(=O)CN(C)C(=O)Cc2c(C)nc3ccccc3c2C)cc1OCC	POLB inh 22.4µM, Pol eta inh inconclusive
CCOC(=O)c1ccc(NC(=O)c2cc3c(n(-c4ccc(C)cc4)c2=O)CC(C)(C)CC3=O)cc1	Pol iota inh inconclusive, POLK inh 89µM (no result: APE1 inh)
COc1ccc(/C=N/n2cnnc2)cc1Oc1nc(Cl)ncc1F	none
Nc1cc2nc3ccccc3oc-2cc1=O	Pol iota inh 20µM, POLB inh 25.1µM, Pol eta inh inconclusive, POLK inh 44.7µM
C=Cc1ccc2c(c1)OCCOCCOCCOCCOCCO2	Pol iota inh inconclusive, Pol eta inh inconclusive
COc1cc2cc(Oc3ccc4ccc(=O)oc4c3)c(=O)oc2cc1OC(=O)C=C(C)C	APE1 inh inconclusive, POLB inh 14µM (no result: Pol iota inh, Pol eta inh, GLS inhibitor, POLK inh)
Oc1ccc(/C=N/Nc2ccnc3cc(Cl)ccc23)c(O)c1O	Pol iota inh inconclusive, POLB inh 14µM, Pol eta inh inconclusive, GLS inhibitor 13µM, POLK inh 45µM
O=C(OC1CCOC1=O)c1ccc(Cl)c(S(=O)(=O)N2CCOCC2)c1 (stereo unspecified)	APE1 inh inconclusive, Pol iota inh 70.8µM, Pol eta inh 39.8µM, GLS inhibitor inconclusive, POLK inh inconclusive (no result: POLB inh)
COc1ccc([N+](=O)[O-])c(S(=O)(=O)c2ccc(Cl)cc2)n1	APE1 inh inconclusive, Pol iota inh inconclusive
N/C(=N\N=C\c1ccnc2ccccc12)SC1CC(=O)N(c2ccc(Br)cc2)C1=O (stereo unspecified)	POLB inh inconclusive, Pol eta inh 25µM
O=C(Nc1ccc2nn(-c3ccccc3)nc2c1)c1cc2ccccc2o1	Pol iota inh inconclusive (no result: APE1 inh)
COc1ccc(NC(=O)c2ccco2)cc1NC(=O)COc1ccc(C)cc1C	POLB inh inconclusive, Pol eta inh inconclusive (no result: APE1 inh)
CC1CN(c2ccccc2)C(=O)CS1 (stereo unspecified)	Pol iota inh inconclusive, POLB inh 44.7µM, Pol eta inh 20µM
CC(C)C(=O)Nc1ccc(-c2nnc(-c3ccccc3)o2)cc1	APE1 inh inconclusive, POLB inh 45µM
O=C(CSc1nc2c(cnn2-c2ccc(F)cc2)c(=O)[nH]1)Nc1ccccc1C(F)(F)F	Pol iota inh inconclusive, POLB inh 7.94µM, GLS inhibitor inconclusive (no result: APE1 inh)
Cc1ccc(Cn2ccc(NC(=O)c3cc4nc(-c5ccco5)cc(C(F)(F)F)n4n3)n2)cc1	none
CCNC(=O)c1ccc(CSc2ccc(Cl)cc2)cc1	Pol iota inh 79µM
COC(=O)C1=C(CSc2nc3c(cc2C#N)CN(C)CC3)OC(N)=C(C#N)C1c1ccc(F)cc1 (stereo unspecified)	Pol iota inh 14µM, POLB inh inconclusive, Pol eta inh inconclusive, POLK inh 71µM
CC(=O)NC1=NC(=O)/C(=C/c2cc(C)n(-c3ccc(NC(C)=O)cc3)c2C)S1	none
O=C1C(=O)N(CCO)C(c2cccc(F)c2)/C1=C(\O)c1ccc(Cl)cc1 (stereo unspecified)	none
Cc1cc(C)c2c(c1)C1C=CCC1C(C(=O)O)N2 (stereo unspecified)	Pol iota inh inconclusive, POLK inh 28µM (no result: APE1 inh, POLB inh, Pol eta inh, GLS inhibitor)
OC1CCCN(Cc2ccc3ccc4cccc5ccc2c3c45)C1 (stereo unspecified)	APE1 inh inconclusive, Pol iota inh inconclusive, POLB inh 40µM
Cc1ccc(-n2nc(-c3ccco3)cc2C(=O)O)cc1	APE1 inh inconclusive, Pol iota inh 18µM, POLB inh inconclusive, Pol eta inh 14µM, GLS inhibitor 11µM, POLK inh inconclusive
COc1cc(/C=N/n2nnnc2N)ccc1OCc1c(C)no[n+]1[O-]	none
Cc1ccccc1C(=O)NNC(=S)Nc1cccc(C(F)(F)F)c1	GLS inhibitor 18µM
O=C(O)c1ccc(COc2ccccc2/C=C2\NC(=O)N(Cc3ccccc3F)C2=O)cc1	POLB inh inconclusive, Pol eta inh inconclusive
COCCCn1cnc2c(c1=O)c1nc3ccccc3nc1n2-c1ccc(C)cc1	POLB inh 35µM
Cc1cccc(C(=O)Nc2ccc(C(=O)OCc3cc(=O)n4c(C)csc4n3)cc2)c1	POLB inh 13µM (no result: APE1 inh)
O=C(NC1CCCCCC1)c1ccc(OCC2CCCO2)cc1 (stereo unspecified)	none
CC(C)N1CCc2c(sc(NC(=O)c3nc4ccccc4s3)c2C(N)=O)C1	none
Cc1ccc(NC(=O)Nc2ccc3c(c2)N(C)C(=O)CS3)nc1	Pol iota inh 89µM, POLB inh inconclusive
O=[N+]([O-])c1cc2c(cc1CN1CCN(CCOCCO)CC1)OCO2	Pol iota inh 7.94µM, POLK inh inconclusive
